Screens deposited in PubChem BioAssay by Bradner/Qi Labs at DFCI.
Shown is part of a subset that was picked to be rich in hits.
CBX7 inh: CBX7 chromodomain binding inhibitors, primary screen, biochemical, AlphaScreen; Chromobox protein homolog 7 (Homo sapiens), O95931; AlphaScreen His6-CBX7 / biotin-H3K27me3 peptide binding; active compounds read low; normalised signal (fraction of DMSO) (concentration not given with the values); hit rate 1.1% among 66,000; in the data active means normalised signal below about 0.5
Target sequence (O95931 whole entry, looked up): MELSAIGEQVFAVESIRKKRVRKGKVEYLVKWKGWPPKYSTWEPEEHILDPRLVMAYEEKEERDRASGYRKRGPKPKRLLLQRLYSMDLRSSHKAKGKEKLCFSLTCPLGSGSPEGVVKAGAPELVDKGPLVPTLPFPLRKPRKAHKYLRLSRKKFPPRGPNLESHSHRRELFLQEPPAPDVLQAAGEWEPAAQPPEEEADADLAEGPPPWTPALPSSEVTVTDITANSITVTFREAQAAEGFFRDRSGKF
The depositor's hits bear a star; ! = not active in a repeat.

SMILES | CBX7 inh
O=C(Nc1nc(N2C(=O)c3ccccc3C2=O)n(-c2ccccc2)n1)c1ccc(F)cc1 | 0.09*
Cc1ccc(NC(=O)[C@H](Cc2ccccc2)N2Cc3ccccc3C2=O)cc1F | 0.68
COCc1nnc(NC(=O)c2ccc(S(=O)(=O)N3CCCCC3C)cc2)o1 (configuration not stated) | 0.74
COc1ccc(-c2nn(C)c3sc(C(=O)Nc4ccc(F)cc4F)cc23)cc1OC | 1.1
c1ccc(-c2nnc3sc(-c4ccccn4)nn23)cc1 | 0.8
Cc1ccn2c(Nc3ccccc3)c(-c3ccccn3)nc2c1 | 0.06*
Cc1sc(NC(=O)c2cc(Cl)cc(Cl)c2)nc1-c1ccccc1 | 1
O=C(NC1CCCCCC1)C1c2ccccc2C(=O)N1Cc1ccccc1 (configuration not stated) | 1.2
CCCCCn1c(=O)[nH]c2cc(C(=O)NCc3ccccn3)ccc2c1=O | 0.11*
CCN(CC)c1ccc(Nc2nc(-c3c(C)nc4ccccn34)cs2)cc1 | 0.076*
Cc1ccc2c(c1)-c1c(cnn1CC(=O)Nc1nc(C)cs1)CO2 | 0.91
COc1ccc(-n2ccnc2SCC(=O)Nc2ccc(Cl)cc2)cc1 | 0.9
Cn1c(C(=O)N2CCC(C(=O)N3CCC(Cc4ccccc4)CC3)CC2)cc2sccc21 | 0.9
Cc1cccc(C)c1N(C)S(=O)(=O)c1ccc2[nH]cc(C(=O)NCc3ccccn3)c(=O)c2c1 | 1
CCc1ccc2oc(-c3ccc(C)c(NC(=O)CC(C)C)c3)nc2c1 | 1.1
Cc1nc(N)sc1-c1csc(Nc2ccc(Cl)cc2)n1 | 0.38*
CCN(CC)C(C(=O)NC1CCCCC1)c1ccc(OC)cc1 (configuration not stated) | 1.2
COCc1nnc(NC(=O)c2ccc(S(=O)(=O)N(C)Cc3ccccc3)cc2)o1 | 0.88
Cc1ccc(-c2nc3ncccn3c2NC2CCCC2)cc1 | 1
Cc1cccc(C)c1NC(=O)C(c1ccccc1)N1CCc2ccccc21 (configuration not stated) | 0.87
Cc1ccc(-c2nnc(Nc3cccc(O)c3)c3ccccc23)cc1S(N)(=O)=O | 0.93
COc1ccc(CN(C)CCc2ccccn2)cc1OC | 0.47*
O=C(c1cnn(-c2ccccc2)c1-n1cccc1)N1CCC(C(=O)N2CCc3ccccc3C2)CC1 | 1
COc1ccc(NC(=O)[C@H](CCSC)N2Cc3ccccc3C2=O)cc1OC | 0.77
CCc1ccc(NC(=O)CCc2c(C)nc3c(-c4ccc(F)cc4)c(C)nn3c2C)cc1 | 1.2
SMILES | CBX7 inh
CCNc1ccc(Br)cc1-c1nc2ccccc2n(CC)c1=O | 0.27*
CSCC[C@@H](C(=O)Nc1ccc(C)c(F)c1)N1Cc2ccccc2C1=O | 0.53
COc1ccccc1-n1c(-c2ccc(C)cc2)cc2c1CC(C)(C)CC2=O | 0.32*
c1ccc(Nc2c(-c3ccsc3)nc3ncccn23)cc1 | 1
Cc1ccc(Nc2c(-c3ccc(N4CCOCC4)cc3)nc3cc(C)ccn23)cc1 | 0.84
C#CCOc1cc(Br)c(/C=C/c2cc(C(F)(F)F)[nH]c(=O)n2)cc1OC | 0.7
COc1ccc(-c2nc3cc(C)ccn3c2Nc2ccccc2C)cc1 | 0.78
Fc1ccc(-c2nc(-c3ccccc3)c(-c3cccs3)[nH]2)cc1 | 0.7
Cc1cc(C)cc(NC(=O)C2CCN(S(=O)(=O)c3ccc4c(c3)CCC(=O)N4)CC2)c1 | 1
COC(=O)c1c[nH]n2c(NCCc3ccccc3)c(-c3cccc(OC)c3)nc12 | 0.86
COc1ccc(C(NC(=O)CCc2ccccc2)c2ccc3cccnc3c2O)cc1 (configuration not stated) | 0.082*
COCCNC(=O)c1cc2sc(Cl)cc2n1C | 1
Cc1ccccc1Nc1c(-c2cccnc2)nc2ccccn12 | 0.9
CCOC(=O)N1CCc2c(sc(NCc3ccncc3)c2C(=O)Nc2cc(OC)ccc2OC)C1 | 0.72
CC(=O)Nc1cc(C(F)(F)F)ccc1OCc1ccccc1 | 1.1
Fc1ccc(-c2csc(Nc3ccc4c(c3)OCO4)n2)cc1 | 0.38*!
Cc1ccc(NC(=O)CCc2c(C)nc3c(-c4ccccc4)c(C)nn3c2C)cc1C | 1.1
COc1cc(/C=C/c2cc(C(F)(F)F)[nH]c(=O)n2)ccc1OCc1ccc(Cl)cc1Cl | 0.26*
Cc1nc2c(-c3ccccc3)c(C)nn2c(C)c1CCC(=O)NCCN1CCCC1 | 1.2
Cc1cc(Br)ccc1NC(=O)Cc1c(C(=O)O)[nH]c2ccccc12 | 1.1
OC1(c2ccc3c(c2)c2c4n3CCN(Cc3ccccc3)C4CCC2)CCCC1 (configuration not stated) | 0.37*
COc1ccc(-n2c(/C=C\c3ccc(F)cc3)nc3cc(OC)c(OC)cc3c2=O)cc1Cl | 1.1
COc1ccc(Cl)cc1N(C)C(=O)CCc1nc(-c2ccccc2F)no1 | 1.1
CCCCn1cnc2cc(NCc3cccc(Br)c3)ccc21 | 0.25*
CCOc1ccccc1Nc1nc(-c2c(C)nc3sccn23)cs1 | 1
SMILES | CBX7 inh
CCOC(=O)c1cnc2c(C(F)(F)F)cccc2c1Nc1ccc(N(C)C)cc1 | 0.16*
Cc1ccc(C(=O)NCCc2cc3c(C)ccc(C)c3[nH]c2=O)cc1C | 1.1
COc1ccc(Cl)cc1C(=O)Nc1ccc2nc(N3CCCCC3)cc(C)c2c1 | 1.3
Cc1ccccc1-c1nc(CS(=O)(=O)CC(=O)N2CCN(Cc3ccccc3)CC2)c(C)o1 | 0.69
CC(C)(C)OC(=O)N1CCN(c2nc(-c3ccccc3)c3cc(Br)ccc3n2)CC1 | 0.96
COC(=O)c1ccc(-n2nnnc2SCC(=O)Nc2c(C)cccc2C)cc1 | 1.1
CCc1nc2ccc(C(=O)NC3CCCCCCC3)cc2nc1CC | 0.93
COc1cccc(Nc2nc(-c3ccccc3)cs2)c1 | 1.2
COc1cccc(-c2nc(-c3ccccc3)c(-c3cccs3)[nH]2)c1 | 0.95
CCCN(CCC)S(=O)(=O)c1ccc(C(=O)Nc2nnc(-c3ccccc3Cl)o2)cc1 | 1.1
Cc1ccc(C)c(-c2csc(Nc3ccc(C)c(Cl)c3)n2)c1 | 0.37*!
O=C(Nc1nnc(C2CC2)o1)c1ccc(S(=O)(=O)N2CCCC2)cc1 | 0.45*
COc1ccc(-c2nnc(Nc3ccc(Cl)c(Cl)c3)c3ccccc23)cc1 | 1
O=C(CN1CCCCC1)Nc1c2c(nc3ccccc13)CCCC2 | 0.9
CCCc1nc2ccccc2n1CC(O)COc1c(C)cc(C)cc1C (configuration not stated) | 0.93
Cc1nnc(Sc2cc(C(=O)NCCCN3CCC(C)CC3)c3ccccc3n2)s1 | 0.94
CCc1ccc(NS(=O)(=O)c2ccc3[nH]cc(C(=O)NCc4ccc(OC)cc4)c(=O)c3c2)cc1 | 1
CCOC(=O)c1cn(OC)c2cc(Cl)c(F)cc2c1=O | 1
Cc1ccc(CNC(=O)c2cc(=O)[nH]c3ccc(S(=O)(=O)N4CCOCC4)cc23)cc1 | 0.99
COc1ccc2nc(NC(=O)CCCOc3cccc(C)c3)sc2c1 | 1
CCN(Cc1ccccc1)S(=O)(=O)c1ccc(C(=O)Nc2nnc(-c3cccs3)o2)cc1 | 0.96
Cc1cc(C)c(C(=O)c2ccc(-c3nnc(-c4ccccc4)o3)cc2)c(C)c1 | 0.81
Cc1ccc2nc(-c3ccccn3)c(Nc3ccc4c(c3)OCCO4)n2c1 | 0.001*
CC(C)CCNC(=O)CC1Oc2ccccc2NC1=O (configuration not stated) | 0.95
CCCN(CCC)S(=O)(=O)c1ccc(C(=O)Nc2nc(-c3ccncc3)cs2)cc1 | 0.97
Oc1ccc(-c2[nH]c(-c3cccc(Cl)c3)nc2-c2ccccc2)cc1 | 0.41*
C=CCn1c(C(C)NC(=O)c2cccc(C)c2)nc2ccccc21 (configuration not stated) | 1.1
Cc1cc(C)cc(-n2nnnc2SCC(=O)Nc2ccc(OC(F)(F)F)cc2)c1 | 1
Cc1ccc(C)c(NCC(O)Cn2c(C)c(C)c3ccccc32)c1 (configuration not stated) | 0.67
